This excerpt belongs to a sample that is enriched for the strongest signals.
Experiments:
Assay in all cases: glycan array binding signal (z-score within array); higher = stronger binding
Settings in all cases: glycan notation: IUPAC condensed, linker removed
[1] = molecular target: Fuc(a1-2)Gal(b1-3)GlcNAc(b1-3)Gal(b1-4)Glc
Method in brief: (§1)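 Glycan array data came from 3228 arrays in the Consortium for Functional Glycomics database, and only arrays with an available protein sequence were kept. Glycan names were put into IUPAC-condensed notation, and columns mapping to the same glycan were averaged. The binding signal is a within-array Z-score, averaged across arrays of one protein sequence run at different concentrations or buffers and across linkers. A negative Z-score can be read as non-binding.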

[2] = molecular target: Fuc(a1-2)Gal(b1-3)[Fuc(a1-4)]GlcNAc(b1-2)Man(a1-3)[Fuc(a1-2)Gal(b1-3)[Fuc(a1-4)]GlcNAc(b1-2)Man(a1-6)]Man(b1-4)GlcNAc(b1-4)GlcNAc
Method in brief: as §1

Fuc(a1-2)Gal(b1-4)Glc6S = molecular target: Fuc(a1-2)Gal(b1-4)Glc6S
Method in brief: as §1

[3] = molecular target: Fuc(a1-2)Gal(b1-4)[Fuc(a1-3)]GlcNAc
Method in brief: as §1

[4] = molecular target: Fuc(a1-2)Gal(b1-4)[Fuc(a1-3)]GlcNAc(b1-2)Man(a1-3)[Fuc(a1-2)Gal(b1-4)[Fuc(a1-3)]GlcNAc(b1-2)Man(a1-6)]Man(b1-4)GlcNAc(b1-4)GlcNAc
Method in brief: as §1

[5] = molecular target: Fuc(a1-2)Gal(b1-4)[Fuc(a1-3)]GlcNAc(b1-3)Gal(b1-4)[Fuc(a1-3)]GlcNAc(b1-3)Gal(b1-4)[Fuc(a1-3)]GlcNAc
Method in brief: as §1

[6] = molecular target: Fuc(a1-2)[Gal(a1-3)]Gal(b1-4)Glc
Method in brief: as §1

[7] = molecular target: Fuc(a1-3)[Gal(b1-4)]GlcNAc(b1-4)Gal(b1-4)[Fuc(a1-3)]GlcNAc(b1-4)Gal(b1-4)[Fuc(a1-3)]GlcNAc
Method in brief: as §1

[8] = molecular target: Fuc(a1-3)[Neu5Ac(a2-3)]Gal(b1-4)GlcNAc(b1-3)GalNAc
Method in brief: as §1

Fuc(a1-4)GlcNAc = molecular target: Fuc(a1-4)GlcNAc
Method in brief: as §1

[9] = molecular target: Gal(a1-3)Gal(b1-4)[Fuc(a1-3)]GlcNAc(b1-2)Man(a1-3)[Gal(a1-3)Gal(b1-4)[Fuc(a1-3)]GlcNAc(b1-2)Man(a1-6)]Man(b1-4)GlcNAc(b1-4)GlcNAc
Method in brief: as §1

Gal(a1-3)GalNAc = molecular target: Gal(a1-3)GalNAc
Method in brief: as §1

Gal(b1-3)GlcNAc = molecular target: Gal(b1-3)GlcNAc
Method in brief: as §1

[10] = molecular target: Gal(b1-4)GlcNAc(b1-2)Man(a1-3)[Man(a1-6)]Man(b1-4)GlcNAc(b1-4)GlcNAc
Method in brief: as §1

[11] = molecular target: Gal(b1-4)GlcNAc(b1-2)[Gal(b1-4)GlcNAc(b1-4)]Man(a1-3)[Gal(b1-4)GlcNAc(b1-2)Man(a1-6)]Man(b1-4)GlcNAc(b1-4)GlcNAc
Method in brief: as §1

Gal4S6S(b1-4)GlcNAc = molecular target: Gal4S6S(b1-4)GlcNAc
Method in brief: as §1

[12] = molecular target: GlcNAc(a1-4)Gal(b1-4)GlcNAc
Method in brief: as §1

[13] = molecular target: GlcNAc(b1-2)Man(a1-3)[GlcNAc(b1-2)Man(a1-6)]Man(b1-4)GlcNAc(b1-4)[Fuc(a1-6)]GlcNAc
Method in brief: as §1

GlcNAc(b1-3)Gal = molecular target: GlcNAc(b1-3)Gal
Method in brief: as §1

[14] = molecular target: GlcNAc(b1-3)[GlcNAc(b1-6)]Gal(b1-4)GlcNAc
Method in brief: as §1

[15] = molecular target: Man(a1-2)Man(a1-2)Man(a1-6)[Man(a1-3)]Man
Method in brief: as §1

[16] = molecular target: Man(a1-2)Man(a1-3)[Man(a1-2)Man(a1-6)]Man
Method in brief: as §1

[17] = molecular target: Man(a1-2)Man(a1-3)[Man(a1-2)Man(a1-6)]Man(a1-6)[Man(a1-2)Man(a1-2)Man(a1-3)]Man
Method in brief: as §1

[18] = molecular target: Man(a1-2)Man(a1-3)[Man(a1-6)]Man(a1-6)[Man(a1-2)Man(a1-3)]Man(b1-4)GlcNAc(b1-4)GlcNAc
Method in brief: as §1

[19] = molecular target: Man(a1-2)Man(a1-6)[Man(a1-3)]Man(a1-6)[Man(a1-2)Man(a1-2)Man(a1-3)]Man
Method in brief: as §1

[20] = molecular target: Man(a1-2)Man(a1-6)[Man(a1-3)]Man(a1-6)[Man(a1-2)Man(a1-2)Man(a1-3)]Man(b1-4)GlcNAc(b1-4)GlcNAc
Method in brief: as §1

Man(a1-3)[Man(a1-6)]Man = molecular target: Man(a1-3)[Man(a1-6)]Man
Method in brief: as §1

Man(b1-4)GlcNAc = molecular target: Man(b1-4)GlcNAc
Method in brief: as §1

[21] = molecular target: Neu5Ac(a2-3)Gal(b1-4)GlcNAc(b1-3)Gal(b1-4)GlcNAc(b1-3)Gal(b1-4)GlcNAc
Method in brief: as §1

[22] = molecular target: Neu5Ac(a2-6)Gal(b1-4)GlcNAc(b1-3)Gal(b1-4)GlcNAc
Method in brief: as §1

[23] = molecular target: Neu5Ac(a2-6)Gal(b1-4)GlcNAc6S
Method in brief: as §1

[24] = molecular target: Neu5Ac(a2-8)Neu5Ac(a2-3)[GalNAc(b1-4)]Gal(b1-4)Glc
Method in brief: as §1

[25] = molecular target: Neu5Ac(a2-8)Neu5Ac(a2-8)Neu5Ac
Method in brief: as §1

[26] = molecular target: Neu5Gc(a2-3)Gal(b1-3)[Fuc(a1-4)]GlcNAc
Method in brief: as §1

B1: DGL (Dioclea grandiflora), P08902 (protein)
chain: ADTIVAVELDSYPNTDIGDPNYPHIGIDIKSIRSKSTARWNMQTGKVGTVHISYNSVAKRLSAVVSYSGSSSTTVSYDVDLNNVLPEWVRVGLSATTGLYKETNTILSWSFTSKLKTNSIADENSLHFSFHKFSQNPKDLILQGDAFTDSDGNLELTKVSSSGDPQGNSVGRALFYAPVHIWESSAVVASFDATFTFLIKSPDREPADGITFFIANTDTSIPSGSGGRLLGLFPDAN
glycan array binding signal (z-score) [1]: -0.177 | glycan array binding signal (z-score) [2]: -0.169 | glycan array binding signal (z-score) (Fuc(a1-2)Gal(b1-4)Glc6S): -0.172 | glycan array binding signal (z-score) [3]: -0.176 | glycan array binding signal (z-score) [4]: -0.144 | glycan array binding signal (z-score) [5]: -0.168 | glycan array binding signal (z-score) [6]: -0.177 | glycan array binding signal (z-score) [7]: -0.182 | glycan array binding signal (z-score) [8]: -0.072 | glycan array binding signal (z-score) (Fuc(a1-4)GlcNAc): -0.175 | glycan array binding signal (z-score) [9]: -0.175 | glycan array binding signal (z-score) (Gal(a1-3)GalNAc): -0.173 | glycan array binding signal (z-score) (Gal(b1-3)GlcNAc): -0.172 | glycan array binding signal (z-score) [10]: -0.151 | glycan array binding signal (z-score) [11]: -0.161 | glycan array binding signal (z-score) (Gal4S6S(b1-4)GlcNAc): -0.183 | glycan array binding signal (z-score) [12]: -0.176 | glycan array binding signal (z-score) [13]: 0.316 | glycan array binding signal (z-score) (GlcNAc(b1-3)Gal): -0.178 | glycan array binding signal (z-score) [14]: -0.183 | glycan array binding signal (z-score) [15]: 5.91 | glycan array binding signal (z-score) [16]: 9.67 | glycan array binding signal (z-score) [17]: 3.48 | glycan array binding signal (z-score) [18]: 6.68 | glycan array binding signal (z-score) [19]: 7.91 | glycan array binding signal (z-score) [20]: 6.41 | glycan array binding signal (z-score) (Man(a1-3)[Man(a1-6)]Man): 3.63 | glycan array binding signal (z-score) (Man(b1-4)GlcNAc): -0.186 | glycan array binding signal (z-score) [21]: -0.183 | glycan array binding signal (z-score) [22]: -0.178 | glycan array binding signal (z-score) [23]: -0.179 | glycan array binding signal (z-score) [24]: -0.178 | glycan array binding signal (z-score) [25]: -0.175 | glycan array binding signal (z-score) [26]: -0.179

From the supplement of paper PMC8728848
